# Test results taken from PubChem BioAssay (EPA / NIEHS).
# Activity calls are given as the source filed them. Rule for the calls: active = hit-call score of the fitted dose curve at least 0.9, where 1 is the maximum; inactive = score below 0.9.
# Experiment: ATG_FoxO_CIS: Attagene CIS-FACTORIAL HepG2 Assay for human Forkhead box O (FoxO) (AID 2282943)
# Conditions: HepG2 Attagene cis-reporter, FoxO element, mRNA; actives raise or lower the signal
# Description: ATG_CIS is a cell-based, multiplexed-readout assay that uses HepG2, a human liver cell line, with measurements taken at 24 hours after chemical dosing in a 24-well plate.ATG_FoxO_CIS is one of 52 assay component(s) measured or calculated from the ATG_CIS assay. It is designed to make measurements of mRNA induction, a form of inducible reporter, as detected with fluorescence intensity signals by Reverse transcription polymerase chain reaction (RT-PCR) and Capillary electrophoresis technology.Data from the assay component ATG_FoxO_CIS was analyzed into 1 assay endpoint. This assay endpoint, ATG_FoxO_CIS, was analyzed with bidirectional fitting relative to DMSO as the negative control and baseline of activity. Using a type of inducible reporter, measures of mRNA for gain or loss-of-signal activity can be used to understand the reporter gene at the transcription factor-level as they relate to the gene FOXO1 and FOXO3. Furthermore, this assay endpoint can be referred to as a primary readout, because this assay has produced multiple assay endpoints where this one serves a reporter gene function. To generalize the intended target to other relatable targets, this assay endpoint is annotated to the dna binding intended target family, where the subfamily is forkhead box protein.
# Human liver HepG2 cells are transiently transfected with multiple reporter transcription units (MRTUs) in 6-well plates using FuGene 6 reagent (Roche; 3 ml FuGene/1 mg DNA). The MRTU constructs are regulated by a cis-regulating element (promoter). […] A major difference between the CIS and TRANS system is that in CIS activities of endogenous TFs are measured, whereas the TRANS assay evaluates changes in activities of exogenous, chimeric NR-Gal4 proteins. […] At the end of 24 hour incubation, total RNA was isolated using TriZol reagent (Invitrogen). The isolated RNA is then reverse-transcribed using oligo(dT) primer and Mo-MLV reverse transcriptase (Invitrogen) with DNAse I (Ambion) treatment for 30 min. The one-tenth of the produced cDNA was amplified by PCR using Taq DNA polymerase (Invitrogen) and two reporter sequence-specific primers. The PCR products were fluorescently labeled by primer extension with 6-arboxyfluorescein (6-FAM) 5'-labeled reporter sequence-specific primer (2 min at 95 C, 20 s at 68 C and 10 min at 72 C) and these products were digested with 5U of HpaI (New England Biolabs) for 2h at 37 C. The fragments were purified using Qiaquick PCR columns (Qiagen), analyzed on an ABI 3130xL genetic analyzer (Applied Biosystems) with peak positions identified by using a set of X-rhodamine (ROX)-labeled MapMarker1000 molecular weight standards (BioVentures). The raw capillary electrophoresis data was processed using Attagraph software (Attagene).
Compound,outcome,AC50
CC1C2CC(CC2C2CCCC(O)C2)C1(C)C (stereo not given),inactive,
Nc1c(Cl)cc(Cl)cc1[N+](=O)[O-],inactive,
COC(=O)c1ccc([N+](=O)[O-])cc1,inactive,
FC(F)(F)COCC(F)(F)F,inactive,
c1ccc(Oc2ccccc2)cc1,inactive,
C=Cc1ccc(C(C)(C)C)cc1,inactive,
CCCN(CCC)S(=O)(=O)c1ccc(C(=O)O)cc1,inactive,
CN1CCOCC1,inactive,
COCCOC(=O)c1ccccc1C(=O)OCCOC,inactive,
COC(=O)c1cccnc1,inactive,
CCCCCCOC(=O)C(C)C,inactive,
OCCCCC(O)CO (stereo not given),inactive,
ClC(c1ccccc1)(c1ccccc1)c1ccccc1,inactive,
CCCC[P+](CCCC)(CCCC)CCCC,inactive,
CC(=O)NCCO,inactive,
C=Cc1ccncc1,,43.4 µM (active)
CCCSc1ccc2nc(NC(=O)OC)[nH]c2c1,inactive,
COc1cccc(OC)c1O,inactive,
COC(=O)Nc1ccc(Cl)c(Cl)c1,inactive,
c1ccc2cc(Nc3ccc(Nc4ccc5ccccc5c4)cc3)ccc2c1,inactive,

Compound,outcome,AC50
CCCCCCCCC=CCCCCCCCC1=NCCN1CCO,inactive,
CCCCCCCCCCCCN1CCCCCC1=O,inactive,
CCCCCCCCCCCCCC(=O)OCC(O)CO (stereo not given),inactive,
CSc1c(Cl)c(Cl)c(Cl)c(Cl)c1Cl,inactive,
CCO/C=C1\N=C(c2ccccc2)OC1=O,inactive,
CC(C)(C)OC(=O)c1ccc(O)cc1,inactive,
CC(C)(C)CC(C)(C)c1ccc(OCCOCC[N+](C)(C)Cc2ccccc2)cc1,inactive,
CCC(C)=O,inactive,
Cc1cc(S(=O)(=O)O)ccc1N=Nc1c(O)ccc2ccccc12,inactive,
C[C@@H]1CCN(C(=O)[C@H](CCCN=C(N)N)NS(=O)(=O)c2cccc3c2NC[C@H](C)C3)[C@@H](C(=O)O)C1,inactive,
CC(=O)O[C@@H]1C[C@@H]2CC[C@@]1(C)C2(C)C,inactive,
[O-]n1ccccc1=S.[O-]n1ccccc1=S.[Zn+2],inactive,
C1CCOC1,inactive,
C=C(C)[C@H]1CC=C(C)C(=O)C1,inactive,
OCCOCCN1CCN(C2=Nc3ccccc3Sc3ccccc32)CC1,inactive,
O=P(O)(O)O,inactive,
CCCCN(CCCC)C(=O)N(CCCC)CCCC,inactive,
O=C(O)COCC(=O)O,inactive,
Cc1ccc(OC(=O)c2ccccc2O)cc1,inactive,
COc1cc(CCC(C)=O)ccc1O,inactive,
